This test can be described thus: NCI Yeast Anticancer Drug Screen. Data for the rad52 strain (AID 147).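 Also: 0% = growth of vehicle-treated control cultures.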 Particulars: S. cerevisiae rad52 mutant growth inhibition, hits give high values. The protocol: Growth inhibition of yeast strains with defined genetic alterations is measured as a screen for potential anti-cancer activity. Selected strains with alterations in DNA damage repair or cell cycle control were exposed to compounds and growth inhibition was measured relative to vehicle treated controls. The strain used in this assay is rad52

Each structure is given as a SMILES string. This is part of a sample that, as a whole, favours compounds with a hit. Of some 79,000 tested, about 15% had one in any assay. A number with no mark means an inactive call. Active and inactive are the calls of the source. Rule as the data show it: active = growth inhibition above about 70%; inactive = the rest.

As for `C[Si](C)(C)/C=C/CCNC(C#N)c1ccccc1` (stereo not given), the growth inhibition (at 1.2 µM) was -10%; the growth inhibition (at 3.7 µM) is -9%; the growth inhibition (at 11.0 µM) was 48%; the growth inhibition (at 33.0 µM) was 32%; the growth inhibition (at 100.0 µM) was 93% (active).
Consider `CC1=NOC(=O)/C1=C/c1ccc2c(c1)OCO2`, for which the growth inhibition by setting is: (at 1.2 µM) 0%; (at 3.7 µM) 4%; (at 11.0 µM) 17%; (at 33.0 µM) 32%; (at 100.0 µM) 39%.
As for `C/C(=N\Nc1ccc([N+](=O)[O-])cc1[N+](=O)[O-])c1sc(-n2nc(-c3ccccc3)cc2-c2ccccc2)nc1C`, the growth inhibition is -1% (at 1.2 µM); 13% (at 3.7 µM); 7% (at 11.0 µM); 0% (at 33.0 µM); 26% (at 100.0 µM).
For the molecule `O=C1c2ccccc2C(=O)c2cc(CCl)ccc21`, the growth inhibition was 4% (at 1.2 µM); 12% (at 3.7 µM); 17% (at 11.0 µM); 21% (at 33.0 µM); 20% (at 100.0 µM).
Consider `Nc1ncc(-c2ccc(Br)cc2)s1`, for which the growth inhibition is, setting by setting: (at 1.2 µM) 20%; (at 3.7 µM) 35%; (at 11.0 µM) 36%; (at 33.0 µM) 92% (active); (at 100.0 µM) 98% (active).
Consider `CCOC(=O)c1cc([N+](=O)[O-])c(Sc2ncnc3nc[nH]c23)c([N+](=O)[O-])c1`, for which the growth inhibition was 0% (at 1.2 µM); 0% (at 3.7 µM); 34% (at 11.0 µM); 79% (active) (at 33.0 µM); 90% (active) (at 100.0 µM).
Regarding `O=C1C=C(c2ccccc2)OC1(c1ccccc1)N1CCOCC1` (stereo not given), the growth inhibition was -1% (at 1.2 µM); -1% (at 3.7 µM); 3% (at 11.0 µM); 16% (at 33.0 µM); 98% (active) (at 100.0 µM).
Turning to `CC1=C(SCc2ccccc2)C(=O)c2ccccc2C1=O`, the growth inhibition reads like this: (at 1.2 µM) -28%; (at 3.7 µM) -24%; (at 11.0 µM) 4%; (at 33.0 µM) 81% (active); (at 100.0 µM) 90% (active).

The values are drawn from PubChem BioAssay (NCI).
